PubChem BioAssay AID939 (National Center for Advancing Translational Sciences (NCATS), 2007)
Inconclusive results are not listed.

Experiment: Confirmation Concentration-Response Assay for Agonists of the Thyroid Stimulating Hormone Receptor; also: reference of the scale not given here
Details: HEK293 TSHR-CNG cells, membrane potential dye, cAMP; measured here: parental HEK293 counter-screen max
Method in brief: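 HEK 293 cells stably expressing TSHR and a modified CNG channel as cAMP biosensor; parental CNG-only cells as counterscreen. Cells loaded with membrane potential dye containing 100 uM RO 20-1724 for 60 min, compound added 30 min, fluorescence read at 590 nm.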

Row | Structure (SMILES) | max response [%]
1 | CCc1ccc(-c2nc(CN3CCC(C(=O)N4CCN(c5ccccc5)CC4)CC3)c(C)o2)cc1 | 12.8
2 | O=C(CN(Cc1ccccc1Cl)C(=O)Cn1nnc(-c2cccs2)n1)NCC1CCCO1 (configuration not stated) | 8.66
3 | CC(=O)N1CCCc2cc(S(=O)(=O)N(CC(C)C)CC(C)C)ccc21 | 14.4
4 | COc1cccc(C2CC(c3ccccc3OC)n3nc(N)nc3N2)c1 (configuration not stated) | 6.01
5 | COc1ccc(C2Nc3ccccc3C(=O)N2Cc2ccco2)cc1COc1ccc(NC(C)=O)cc1 (configuration not stated) | 21.9
6 | C=CCn1c(NCc2ccc3c(c2)OCO3)nc2ccccc21 | 13.4
7 | CCn1c(=O)c(C(=O)CN2CCCc3ccccc32)c(N)n(Cc2ccccc2)c1=O | -16.6
8 | Cc1ccc(-n2nc(-c3ccc(N)cc3)cc2N)cc1 | -8.96
9 | Cc1ccc(N(CC(=O)NCc2ccco2)S(=O)(=O)c2ccccc2)cc1 | -6.79
10 | Cc1onc(-c2ccccc2)c1C(=O)N1CCCSC1=Nc1ccccc1 | 18.9
11 | Cc1nn(-c2ccccc2)c(N2CCCC2)c1/C=N/n1cnc2scc(-c3ccccc3)c2c1=O | 16.6
12 | C=CCn1c(COc2ccccc2F)nnc1SCC(=O)N1CC(=O)Nc2ccccc21 | -6.56
